# Data published in PubChem BioAssay (NCATS).
# Results filed as inconclusive are left out. Where a call stands in place of a potency, no number is given. Active and inactive are the calls of the source. The call rests on the fitted dose curve; in most records, active means well fitted inhibition curve with a large enough effect; inconclusive means small, poorly fitted or top-dose-only effect; inactive means flat fitted curve, though single readings scatter.
# Target: Phospholipid hydroperoxide glutathione peroxidase GPX4 (Homo sapiens) (UniProt P36969)
# Test: Primary qHTS Assay for Inhibitors of Recombinant Selenoprotein Glutathione Peroxidase 4 (GPX4) (AID 1845192); further: nearly all actives have a fitted effect of over 65% in size
# Conditions: recombinant GPX4, GR-coupled NADPH fluorescence, 15 min; series mostly up to 50 µM; activity change, negative = inhibition: at the top concentration
# Source text: Assay Provider: Elias S.J. Arner MD PhD.
# Department of Medical Biochemistry and Biophysics
# Karolinska Institutet, Solna, Stockholm, Sweden
# Selenoprotein glutathione peroxidases (GPX), like the ubiquitously expressed GPX1 and the ferroptosis modulator GPX4, enact their antioxidant activities by reducing hydroperoxides using glutathione. […] GPX1 and GPX4 inhibitors have thus shown promise as anti-cancer agents. Existing inhibitors are often promiscuous, or modulate GPX activity only indirectly, so novel direct inhibitors identified through screening against GPX1 and GPX4 could be valuable. Here, we developed optimized glutathione reductase (GR)-coupled GPX assays for the biochemical high-throughput screen (HTS) of almost 12,000 compounds with known mechanisms of action. Initial hits were triaged using a GR counter-screen, assessed for isoform specificity using a separate GPX2 assay, and were assessed for general selenocysteine-targeting activity using a thioredoxin reductase (TXNRD1) assay. With this suite of assays, we identified novel GPX1/GPX2- and GPX4-specific inhibitors and can here present a validated pipeline for future discovery research for selenoprotein-targeting agents.
# SEQUENCE No. (e.g., 1, 2, 3, etc.); […] (e.g., Cells, Incubation, Reagent, etc.); VALUE; DESCRIPTION.
# 1; Reagent 1; 3 uL; 333.33 nM GPx4 enzyme or no enzyme control in 1536-well, black, solid Greiner assay plate.
# 2; Compound; 25 nL; Kalypsis pin tool (Wako USA) equipped with a 1536-well pin head.
# 3; Incubation; 30 min; room temperature.
# 4; Reagent 2; 1 uL; 500 nM GR, 5 mM GSH, 2.5 mM NADPH solution
# 5; Reagent 3; 1 uL; 2.5 mM CHP in 50% EtOH.
# 6; Detection; Fluorescence; ViewLux microplate reader, excitation 340 nm and emission 450 nm.
# 7; Incubation; 15 min; room temperature.
# 8; Detection; Fluorescence; ViewLux microplate reader, excitation 340 nm and emission 450 nm.
# NOTES (numbers refer to Sequence numbers above)
# 1. 3 µL of 333.33 nM GPX4 and 0.016% BSA in assay buffer (50 mM Tris-HCl, 2 mM EDTA (pH 7.5), 150 mM NaCl) was added to columns 3-48 of 1536-well plates using a BioRAPTR Flying Reagent Dispenser (Let's Go Robotics (LGR), Carlsbad, CA). A no-enzyme control (0.01% BSA in TES assay buffer) was added to columns 1-2.
# 2. 25 nL, library and DMSO controls were added to each well with a pin tool (Kalypsys).
# 3. The assay plates were incubated for 30 minutes at room temperature.
# 4. 1 µL of master mix (500 nM glutathione reductase (GR), 5 mM reduced glutathione (GSH), 2.5 mM NADPH in assay buffer) was added.
# 5. 1 µL of cumene hydroperoxide (CHP) ([2.5 mM] in 50% EtOH) was then added within 5 minutes to initiate the reaction. Final concentrations were: 200 nM GPX4, 1 mM GSH, 0.5 mM CHP, 0.5 mM NADPH, 100 nM GR, 0.01% BSA.
# 6. Initial fluorescence readout (t=0) at 340/450 nm was measured using a ViewLux multimodal detector (PerkinElmer, Waltham, MA).
# 8. Endpoint fluorescence readout (t=15) at 340/450 nm was measured 15 min after room temperature incubation.
# Phospholipid hydroperoxide glutathione peroxidase GPX4 (Homo sapiens), sequence (P36969 whole entry, looked up): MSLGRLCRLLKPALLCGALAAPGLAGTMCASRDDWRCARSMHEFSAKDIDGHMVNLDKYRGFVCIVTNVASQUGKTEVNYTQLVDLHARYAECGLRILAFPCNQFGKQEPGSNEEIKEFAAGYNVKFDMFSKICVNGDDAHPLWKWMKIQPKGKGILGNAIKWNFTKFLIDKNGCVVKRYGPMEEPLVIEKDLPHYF
SMILES,Potency,"activity change, negative = inhibition",outcome
CCCCc1ncc(/C=C(\Cc2cccs2)C(=O)O)n1Cc1ccc(C(=O)O)cc1,inactive,–,–
O=C(O)COc1nn(Cc2ccccc2)c2ccccc12,–,-18.1% (inactive),–
OC[C@H]1O[C@@H](O[C@@H]2[C@@H](CO)O[C@](O)(CO)[C@H]2O)[C@H](O)[C@@H](O)[C@H]1O,inactive,–,–
Cc1ncc(COP(=O)(O)O)c(C=O)c1O,–,-3.09% (inactive),–
Cc1ccc2nc(N)[nH]c(=O)c2c1Sc1ccncc1,inactive,–,–
CC(C)(C)[C@]1(O)CCN2C[C@H]3c4ccccc4CCc4cccc(c43)[C@@H]2C1,inactive,–,–
C[C@]12CC[C@@H]3c4ccc(O)cc4CC[C@H]3[C@@H]1CC[C@@H]2OC(=O)CCC1CCCC1,–,–,inactive
CC(C)c1c(C(=O)Nc2ccccc2)c(-c2ccccc2)c(-c2ccc(F)cc2)n1CC[C@@H](O)C[C@@H](O)CC(=O)O,inactive,–,–
CC1(C)[C@@H]2CC[C@@]1(C)C(=O)C2,–,2.47% (inactive),–
CCN(CC)CCNC(C(=O)OCCC(C)C)c1ccccc1 (stereo not given),–,–,inactive
COc1ccc2c(c1)C(=O)N(CCc1ccc(S(=O)(=O)NC(=O)NC3CCCCC3)cc1)C(=O)C2(C)C,–,1.3% (inactive),–
COc1ccccc1O,–,–,inactive
O=c1[nH]cnc2c1ncn2[C@@H]1O[C@H](CO)[C@@H](O)[C@H]1O,inactive,–,–
c1ccc(CN(CC2=NCCN2)c2ccccc2)cc1,inactive,–,–
CC(C(O)c1ccc(O)cc1)N1CCC(Cc2ccccc2)CC1 (stereo not given),inactive,–,–
O=c1cc[nH]c(=O)[nH]1,–,–,inactive
C[C@]12C[C@H](O)[C@H]3[C@@H](CCC4=CC(=O)CC[C@@]43C)[C@@H]1CC[C@@H]2C(=O)CO,–,–,inactive
COc1cc(C)c(Cc2cnc(N)nc2N)cc1OC,–,-4.31% (inactive),–
CCN(CC)C(=O)Nc1ccc(OCC(O)CNC(C)(C)C)c(C(C)=O)c1 (stereo not given),inactive,–,–
NS(=O)(=O)c1cc2c(cc1Cl)NC(CSCc1ccccc1)=NS2(=O)=O,–,4.53% (inactive),–

SMILES,Potency,"activity change, negative = inhibition",outcome
C[C@](N)(Cc1ccc(O)cc1)C(=O)O,inactive,–,–
OCCN1CCN(CCCN2c3ccccc3Sc3ccc(Cl)cc32)CC1,inactive,–,–
N[C@@H](CSSC[C@H](N)C(=O)O)C(=O)O,–,-7.83% [at 0.409 µM] (inactive),–
CC(C)(C)c1onc(OCP(=O)(O)O)c1CC(N)C(=O)O (stereo not given),–,-6.69% (inactive),–
CC(=O)c1ccc2c(c1)N(CCCN(C)C)c1ccccc1S2,inactive,–,–
CCCCN(CCCC)CCCOC(=O)c1ccc(N)cc1,–,-19.6% (inactive),–
CC(=O)OCC(=O)[C@@]1(O)CC[C@H]2[C@@H]3CCC4=CC(=O)CC[C@]4(C)[C@H]3C(=O)C[C@@]21C,inactive,–,–
CNCCC(Oc1ccc(C(F)(F)F)cc1)c1ccccc1 (stereo not given),inactive,–,–
CN1[C@@H]2CC[C@H]1CC(OC(=O)C(O)c1ccccc1)C2 (stereo not given in full),–,–,inactive
Nc1cc(=O)[nH]c(N)n1,–,-7.93% (inactive),–
CNCCCC1c2ccccc2C=Cc2ccccc21,inactive,–,–
CCCCN(CCCC)CC(O)c1cc(Cl)cc2c1-c1ccc(Cl)cc1/C2=C/c1ccc(Cl)cc1 (stereo not given),–,-1.25% (inactive),–
CCOc1nc2cccc(C(=O)O)c2n1Cc1ccc(-c2ccccc2-c2nn[nH]n2)cc1,–,15.1% (inactive),–
CCCCC(CC)COC(=O)c1ccccc1O (stereo not given),–,–,inactive
CC(COc1ccccc1)NC(C)C(O)c1ccc(O)cc1 (stereo not given),–,4.12% (inactive),–
CC[C@@]1(c2ccccc2)NC(=O)N(C)C1=O,–,0.724% (inactive),–
O=c1[nH]c(=O)c2[nH]c(=O)[nH]c2[nH]1,–,-16.1% [at 9.73 µM] (inactive),–
O=Cc1ccccc1C=O,–,-6.09% (inactive),–
N[C@H]1C(O)O[C@H](CO)[C@@H](O)[C@@H]1O (stereo not given in full),–,–,inactive
CCC(=O)c1ccc(O)cc1,–,–,inactive
